Results: PubChem BioAssay (NCI)
The panel holds about 79,000 compounds, 15% with a hit somewhere; the sample as a whole holds those more often. A number with no mark means an inactive call. Activity calls are given as the source filed them. Rule as the data show it: active = growth inhibition above about 70%; inactive = the rest.

Legend:
[1] = NCI Yeast Anticancer Drug Screen. Data for the rad52 strain (AID 147);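 also: 0% = growth of vehicle-treated control cultures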; conditions: S. cerevisiae rad52 mutant growth inhibition, hits give high values
Procedure, shortened: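 Measured: yeast growth inhibition. System: strain with a defined DNA damage repair alteration. Reference: vehicle-treated control cultures.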

[2] = NCI Yeast Anticancer Drug Screen. Data for the wt1 strain (AID 149);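 also: 0% = growth of vehicle-treated wt1 cultures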; conditions: S. cerevisiae wt1 strain (SPY 50644) growth inhibition, hits give high values
Procedure, shortened: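 Using yeast strain wt1, compound-induced growth inhibition was determined against vehicle-treated cultures.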

[3] = NCI Yeast Anticancer Drug Screen. Data for the rad50 strain (AID 155);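 also: 0% = growth of vehicle-only cultures of the same strain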; conditions: S. cerevisiae rad50 strain growth inhibition, hits give high values
Procedure, shortened: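 Relative growth inhibition (compound vs vehicle) was measured in yeast with a defined repair-gene alteration.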

[4] = NCI Yeast Anticancer Drug Screen. Data for the mec2-1 strain (AID 157); conditions: S. cerevisiae mec2-1 strain, hits give high values
Procedure, shortened: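 Test agents were screened against the mec2-1 yeast strain, with defined DNA repair or cell cycle alteration. Growth was scored as inhibition against vehicle-only controls.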

[5] = NCI Yeast Anticancer Drug Screen. Data for the rad14 strain (AID 159);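 also: 0% = growth of vehicle-treated control cultures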; conditions: S. cerevisiae rad14 strain growth inhibition, hits give high values
Procedure, shortened: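 Screen for anticancer potential: a yeast strain altered in DNA damage repair is grown with compound, and reduced growth is quantified against vehicle controls.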

[6] = NCI Yeast Anticancer Drug Screen. Data for the sgs1 mgt1 strain (AID 161);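 also: 0% = growth of cultures given vehicle only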; conditions: S. cerevisiae sgs1 mgt1 strain, hits give high values
Procedure, shortened: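 Inhibition of yeast growth, normalised to vehicle-treated controls, is reported for a strain bearing genetic alterations in DNA damage repair.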

[7] = NCI Yeast Anticancer Drug Screen. Data for the CLN2oe strain (AID 163);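 also: 0% = growth of vehicle-only control cultures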; conditions: S. cerevisiae CLN2oe strain, hits give high values
Procedure, shortened: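 Here, growth inhibition in a cell-cycle-altered yeast strain after compound exposure was quantified against vehicle control growth.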

[8] = NCI Yeast Anticancer Drug Screen. Data for the cln2 rad14 strain (AID 165);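 also: 0% = growth equal to vehicle treated cultures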; conditions: S. cerevisiae cln2 rad14 strain, hits give high values
Procedure, shortened: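 Growth of compound-exposed yeast (cln2 rad14 genotype) measured and expressed as inhibition relative to vehicle.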

[9] = NCI Yeast Anticancer Drug Screen. Data for the bub3 strain (AID 167); conditions: S. cerevisiae bub3 mutant strain, hits give high values
Procedure, shortened: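 Screening used yeast with an engineered genetic alteration affecting cell cycle control. Compound-exposed cultures were compared with vehicle cultures, and reduced growth was taken as inhibition.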

[10] = NCI Yeast Anticancer Drug Screen. Data for the mlh1 strain (AID 171);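 also: 0% = growth of vehicle-treated control cultures of the same strain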; conditions: S. cerevisiae mlh1 strain growth inhibition, hits give high values
Procedure, shortened: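 Here the genetically defined yeast mutant is grown with each compound, and the extent to which its growth falls below that of vehicle-exposed cells is reported.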

[11] = NCI Yeast Anticancer Drug Screen. Data for the sgs1 strain (AID 173);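 also: 0% = growth of vehicle-only control cultures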; conditions: S. cerevisiae sgs1 mutant, hits give high values
Procedure, shortened: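 Relative growth inhibition, referenced to vehicle, was determined in a yeast strain with a defined alteration affecting DNA damage repair or cell cycle control after compound exposure.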

[12] = NCI Yeast Anticancer Drug Screen. Data for the mlh1 rad18 strain (AID 175); conditions: S. cerevisiae mlh1 rad18 strain growth inhibition, hits give high values
Procedure, shortened: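 In this whole-cell yeast screen, a strain with altered DNA damage repair is challenged with compound, and its growth is measured against matched vehicle-treated controls.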

[13] = NCI Yeast Anticancer Drug Screen. Data for the rad18 strain (AID 177); conditions: S. cerevisiae rad18 mutant growth inhibition, hits give high values
Procedure, shortened: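 Screen uses a yeast strain with a defined lesion in DNA damage repair; compound effect is read as loss of growth compared to untreated vehicle cultures.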

[14] = NCI Yeast Anticancer Drug Screen. Data for the rad50EPP+ strain (AID 151);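 also: 0% = growth of vehicle-treated control cultures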; conditions: S. cerevisiae rad50 mutant strain, hits give high values
Procedure, shortened: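 One strain with a rad50 alteration (rad50EPP+) was compound-treated, its growth then compared to that of vehicle controls.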

[15] = NCI Yeast Anticancer Drug Screen. Data for the mgt1 strain (AID 153); conditions: S. cerevisiae mgt1 mutant growth inhibition, hits give high values
Procedure, shortened: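 After exposure of the mgt1 yeast mutant to compound, growth was measured and reported as inhibition compared with vehicle controls.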

[16] = NCI Yeast Anticancer Drug Screen. Data for the wt2 strain (AID 169);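 also: 0% = growth of vehicle-treated yeast cultures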; conditions: S. cerevisiae wt2 strain growth inhibition, hits give high values
Procedure, shortened: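 Genetically defined yeast strains from a DNA-repair/cell-cycle panel were used. Compound-exposed yeast growth was measured, and the inhibition was calculated relative to vehicle treatment.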

[17] = at 5.0 µM (retest, dose inferred, filed as 0.5)
[18] = at 50.0 µM (retest, dose inferred, filed as 5.0)

SMILES: O=c1oc2ccccc2c(O)c1C(c1ccc2c(c1)Cc1ccccc1-2)c1c(O)c2ccccc2oc1=O
- growth inhibition ([1]; at 1.2 µM): -7%
- growth inhibition ([1]; at 3.7 µM): 15%
- growth inhibition ([1]; at 11.0 µM): 19%
- growth inhibition ([1]; at 33.0 µM): 65%
- growth inhibition ([1]; at 100.0 µM): 96% (active)
- growth inhibition ([2]; at 1.2 µM): -16%
- growth inhibition ([2]; at 3.7 µM): -5%
- growth inhibition ([2]; at 11.0 µM): 5%
- growth inhibition ([2]; at 33.0 µM): 53%
- growth inhibition ([2]; at 100.0 µM): 97% (active)
- growth inhibition ([3]; at 1.2 µM): 1%
- growth inhibition ([3]; at 3.7 µM): 14%
- growth inhibition [3, 17]: 17%
- growth inhibition ([3]; at 11.0 µM): 22%
- growth inhibition ([3]; at 33.0 µM): 61%
- growth inhibition [3, 18]: 5%
- growth inhibition ([3]; at 50.0 µM): 70.2% (active)
- growth inhibition ([3]; at 100.0 µM): 96% (active)
- growth inhibition ([4]; at 1.2 µM): -18%
- growth inhibition ([4]; at 3.7 µM): -4%
- growth inhibition [4, 17]: 12%
- growth inhibition ([4]; at 11.0 µM): 25%
- growth inhibition ([4]; at 33.0 µM): 95% (active)
- growth inhibition [4, 18]: 92% (active)
- growth inhibition ([4]; at 50.0 µM): 89% (active)
- growth inhibition ([4]; at 100.0 µM): 97% (active)
- growth inhibition ([5]; at 1.2 µM): 9%
- growth inhibition ([5]; at 3.7 µM): 14%
- growth inhibition ([5]; at 11.0 µM): 18%
- growth inhibition ([5]; at 33.0 µM): 97% (active)
- growth inhibition ([5]; at 100.0 µM): 98% (active)
- growth inhibition [6, 17]: -14%
- growth inhibition [6, 18]: 96% (active)
- growth inhibition ([6]; at 50.0 µM): 73.4% (active)
- growth inhibition ([7]; at 1.2 µM): 23%
- growth inhibition ([7]; at 3.7 µM): 0%
- growth inhibition ([7]; at 11.0 µM): 15%
- growth inhibition ([7]; at 33.0 µM): 91% (active)
- growth inhibition ([7]; at 100.0 µM): 97% (active)
- growth inhibition [8, 17]: 10%
- growth inhibition [8, 18]: 95% (active)
- growth inhibition ([8]; at 50.0 µM): 79% (active)
- growth inhibition ([9]; at 1.2 µM): -7%
- growth inhibition ([9]; at 3.7 µM): -2%
- growth inhibition [9, 17]: 18%
- growth inhibition ([9]; at 11.0 µM): 13%
- growth inhibition ([9]; at 33.0 µM): 63%
- growth inhibition [9, 18]: 95% (active)
- growth inhibition ([9]; at 50.0 µM): 75.9% (active)
- growth inhibition ([9]; at 100.0 µM): 96% (active)
- growth inhibition ([10]; at 1.2 µM): 4%
- growth inhibition ([10]; at 3.7 µM): 3%
- growth inhibition ([10]; at 11.0 µM): 25%
- growth inhibition ([10]; at 33.0 µM): 96% (active)
- growth inhibition ([10]; at 100.0 µM): 98% (active)
- growth inhibition ([11]; at 1.2 µM): 18%
- growth inhibition ([11]; at 3.7 µM): 29%
- growth inhibition ([11]; at 11.0 µM): 17%
- growth inhibition ([11]; at 33.0 µM): 83% (active)
- growth inhibition ([11]; at 100.0 µM): 97% (active)
- growth inhibition [12, 17]: 14%
- growth inhibition [12, 18]: 59%
- growth inhibition ([12]; at 50.0 µM): 88% (active)
- growth inhibition ([13]; at 1.2 µM): 21%
- growth inhibition ([13]; at 3.7 µM): 25%
- growth inhibition ([13]; at 11.0 µM): 23%
- growth inhibition ([13]; at 33.0 µM): 52%
- growth inhibition ([13]; at 100.0 µM): 96% (active)

SMILES: O=C1C=CC(=O)C1(Br)Br
- growth inhibition ([1]; at 1.2 µM): 7%
- growth inhibition ([1]; at 3.7 µM): 24%
- growth inhibition ([1]; at 11.0 µM): 62%
- growth inhibition ([1]; at 33.0 µM): 95% (active)
- growth inhibition ([1]; at 100.0 µM): 99% (active)
- growth inhibition ([14]; at 1.2 µM): 2%
- growth inhibition ([14]; at 3.7 µM): 15%
- growth inhibition ([14]; at 11.0 µM): 33%
- growth inhibition ([14]; at 33.0 µM): 71% (active)
- growth inhibition ([14]; at 100.0 µM): 99% (active)
- growth inhibition ([15]; at 1.2 µM): 1%
- growth inhibition ([15]; at 3.7 µM): -4%
- growth inhibition ([15]; at 11.0 µM): 25%
- growth inhibition ([15]; at 33.0 µM): 91% (active)
- growth inhibition ([15]; at 100.0 µM): 99% (active)
- growth inhibition ([3]; at 1.2 µM): 4%
- growth inhibition ([3]; at 3.7 µM): 24%
- growth inhibition [3, 17]: 21%
- growth inhibition ([3]; at 11.0 µM): 65%
- growth inhibition ([3]; at 33.0 µM): 94% (active)
- growth inhibition [3, 18]: 99% (active)
- growth inhibition ([3]; at 50.0 µM): 99.6% (active)
- growth inhibition ([3]; at 100.0 µM): 99% (active)
- growth inhibition ([4]; at 1.2 µM): 1%
- growth inhibition ([4]; at 3.7 µM): 5%
- growth inhibition [4, 17]: 3%
- growth inhibition ([4]; at 11.0 µM): 23%
- growth inhibition ([4]; at 33.0 µM): 77% (active)
- growth inhibition [4, 18]: 100% (active)
- growth inhibition ([4]; at 50.0 µM): 99.8% (active)
- growth inhibition ([4]; at 100.0 µM): 99% (active)
- growth inhibition ([5]; at 1.2 µM): 1%
- growth inhibition ([5]; at 3.7 µM): 13%
- growth inhibition ([5]; at 11.0 µM): 28%
- growth inhibition ([5]; at 33.0 µM): 88% (active)
- growth inhibition ([5]; at 100.0 µM): 99% (active)
- growth inhibition [6, 17]: 54%
- growth inhibition [6, 18]: 99% (active)
- growth inhibition ([6]; at 50.0 µM): 99.2% (active)
- growth inhibition [8, 17]: 11%
- growth inhibition [8, 18]: 99% (active)
- growth inhibition ([8]; at 50.0 µM): 99.2% (active)
- growth inhibition ([9]; at 1.2 µM): 3%
- growth inhibition ([9]; at 3.7 µM): 3%
- growth inhibition [9, 17]: 28%
- growth inhibition ([9]; at 11.0 µM): 18%
- growth inhibition ([9]; at 33.0 µM): 95% (active)
- growth inhibition [9, 18]: 99% (active)
- growth inhibition ([9]; at 50.0 µM): 99.4% (active)
- growth inhibition ([9]; at 100.0 µM): 99% (active)
- growth inhibition ([16]; at 1.2 µM): -4%
- growth inhibition ([16]; at 3.7 µM): -4%
- growth inhibition ([16]; at 11.0 µM): 24%
- growth inhibition ([16]; at 33.0 µM): 97% (active)
- growth inhibition ([16]; at 100.0 µM): 99% (active)
- growth inhibition ([10]; at 1.2 µM): 1%
- growth inhibition ([10]; at 3.7 µM): 11%
- growth inhibition ([10]; at 11.0 µM): 36%
- growth inhibition ([10]; at 33.0 µM): 95% (active)
- growth inhibition ([10]; at 100.0 µM): 99% (active)
- growth inhibition ([11]; at 1.2 µM): -13%
- growth inhibition ([11]; at 3.7 µM): -14%
- growth inhibition ([11]; at 11.0 µM): 75% (active)
- growth inhibition ([11]; at 33.0 µM): 99% (active)
- growth inhibition ([11]; at 100.0 µM): 99% (active)
- growth inhibition [12, 17]: 78% (active)
- growth inhibition [12, 18]: 99% (active)
- growth inhibition ([12]; at 50.0 µM): 99.2% (active)
- growth inhibition ([13]; at 1.2 µM): 15%
- growth inhibition ([13]; at 3.7 µM): 40%
- growth inhibition ([13]; at 11.0 µM): 77% (active)
- growth inhibition ([13]; at 33.0 µM): 95% (active)
- growth inhibition ([13]; at 100.0 µM): 99% (active)
